Measured values: a collection of fitness landscapes (doi:10.1038/s41467-024-54723-y)
In all, about 18,000 sequences were measured (“TetR repression strength (sort-seq, GFP reporter)”: median about 0.23, highest 2% from about 0.68 on). The entries come from a sample that favours the highest values as a whole.

Each sequence was assayed against TetR (class B, Tn10) (UniProt P04483) (assay: TetR repression strength (sort-seq, GFP reporter) (relative to tetO2 = 1); higher = stronger repression). Settings: E. coli.
Procedure, shortened: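 In LB with 50 µg/mL chloramphenicol, E. coli SIG10-MAX holding a low-copy library with eight randomized operator positions between a constitutive promoter and sfGFP, plus constitutive TetR, grew for 5 h at 37 °C. FACS then sorted 10^6 cells into 13 fluorescence bins for Illumina sequencing of each bin. Repression strength equals the top bin index plus one less the read-weighted mean bin, normalized to the unaltered operator. Values from three independent transformations were averaged when reads were ≥30 in every replicate and the CV was ≤0.5.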

Chain of TetR (class B, Tn10) (P04483 whole entry): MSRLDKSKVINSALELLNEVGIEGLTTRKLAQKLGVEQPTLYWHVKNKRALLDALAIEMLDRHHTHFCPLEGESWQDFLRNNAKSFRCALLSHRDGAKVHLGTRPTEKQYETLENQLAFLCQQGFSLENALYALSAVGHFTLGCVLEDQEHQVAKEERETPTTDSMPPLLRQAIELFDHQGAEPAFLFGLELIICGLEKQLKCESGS

Sequence	TetR repression strength
TCCCGTCTAGTTAGTGAGA	0.719
TCCCCAGAAGTGATTGAGA	1.1
TCCCCGCCAGTGACCGAGA	0.207
TCCCCTTCAGTAGCGGAGA	0.344
TCCCGGGTAGTCAAGGAGA	0.296
TCCCTGGTAGTGGAGGAGA	0.101
TCCCGTCAAGTGCTTGAGA	0.848
TCCCGCGGAGTGTAAGAGA	0.256
TCCCCTGTAGTGTGCGAGA	0.297
TCCCGAAGAGTGCTCGAGA	0.813
TCCCAGGGAGTAAAGGAGA	0.188
TCCCTATCAGTGCCGGAGA	1.06
TCCCCCATAGTCGGCGAGA	0.134
TCCCAGAGAGTACTAGAGA	0.336
TCCCAGTGAGTTGGAGAGA	0.303
TCCCGGTGAGTGGACGAGA	0.496
TCCCGGCAAGTTAGTGAGA	0.0764
TCCCAACGAGTAATGGAGA	0.395
TCCCATCTAGTGAGTGAGA	0.316
TCCCTTTAAGTAATAGAGA	0.44
TCCCGTCTAGTGTTAGAGA	0.851
TCCCTTAAAGTGATCGAGA	0.207

Sequence	TetR repression strength
TCCCTTTGAGTAAATGAGA	0.33
TCCCTACCAGTGCAAGAGA	0.199
TCCCTATGAGTTTGAGAGA	0.33
TCCCTGGCAGTCGGGGAGA	0.473
TCCCCCACAGTGTAAGAGA	0.183
TCCCATTGAGTTCCGGAGA	0.115
TCCCTTTGAGTAAGTGAGA	1.15
TCCCCAACAGTTAGGGAGA	0.218
TCCCGGTGAGTATGCGAGA	1.15
TCCCTATGAGTGCTAGAGA	0.452
TCCCGTTAAGTCGCGGAGA	0.391
TCCCGCGTAGTTGTTGAGA	0.402
TCCCCAGGAGTGATAGAGA	0.339
TCCCCCCTAGTTGTGGAGA	0.213
TCCCAATGAGTGATAGAGA	0.685
TCCCTATAAGTCATCGAGA	0.687
TCCCGATAAGTTTACGAGA	0.495
TCCCGCGGAGTCCTCGAGA	0.294
TCCCAATCAGTTTAAGAGA	0.368
TCCCGAGGAGTAAGTGAGA	0.204
TCCCGTTAAGTTCCTGAGA	0.721
TCCCACATAGTGGTAGAGA	0.199

Sequence	TetR repression strength
TCCCATTCAGTGATAGAGA	0.707
TCCCTTTTAGTCTATGAGA	0.858
TCCCGGACAGTGCCAGAGA	0.402
TCCCCATTAGTAGTCGAGA	1.01
TCCCTCCTAGTGCGAGAGA	0.151
TCCCAAGGAGTAGGAGAGA	0.119
TCCCAGTGAGTTGCCGAGA	0.212
TCCCAGGGAGTGGAAGAGA	0.235
TCCCTTTGAGTGATTGAGA	0.263
TCCCGGAAAGTAGCAGAGA	0.0718
TCCCTGGGAGTTTAGGAGA	0.302
TCCCTGTGAGTCGCAGAGA	0.172
TCCCAGGAAGTCAGGGAGA	0.235
TCCCCGGAAGTCTAGGAGA	0.113
TCCCGTCTAGTAGTGGAGA	0.468
TCCCGAACAGTAACGGAGA	0.571
TCCCAGCGAGTGACCGAGA	0.694
TCCCCAGTAGTGTAAGAGA	0.139
TCCCGTAAAGTGTTAGAGA	0.696
TCCCTCTGAGTTTGCGAGA	0.335
TCCCCTAGAGTGGGGGAGA	0.195
TCCCAGACAGTGATAGAGA	0.384

Sequence	TetR repression strength
TCCCTCACAGTGGGGGAGA	0.189
TCCCTATAAGTGATAGAGA	0.994
TCCCGCGAAGTTGCTGAGA	1.1
TCCCGCTCAGTGTTAGAGA	0.433
TCCCAGCGAGTAGACGAGA	1.03
TCCCTGGGAGTGACAGAGA	0.299
TCCCTTCCAGTGATAGAGA	0.668
TCCCGATCAGTGCAGGAGA	0.299
TCCCTGATAGTGGGGGAGA	0.0581
TCCCGAAGAGTTGTTGAGA	0.233
TCCCCCTGAGTTTATGAGA	0.265
TCCCGGCCAGTTCGTGAGA	0.197
TCCCGATAAGTAGCGGAGA	0.234
TCCCGGTGAGTGCGAGAGA	0.189
TCCCCCCCAGTCTAGGAGA	0.8
TCCCGAGGAGTTAAGGAGA	0.295
TCCCTGCCAGTGATAGAGA	0.646
TCCCCTGTAGTTGTCGAGA	0.123
TCCCGAGGAGTTATAGAGA	0.326
TCCCGTCTAGTTGAGGAGA	0.24
TCCCCAAAAGTGTGGGAGA	0.821
TCCCTTCTAGTCTAAGAGA	0.306

Sequence	TetR repression strength
TCCCATTTAGTCGGAGAGA	0.231
TCCCGTCGAGTAGGGGAGA	0.127
TCCCGGTGAGTTGTCGAGA	0.355
TCCCTGTGAGTGGACGAGA	0.227
TCCCGTACAGTGGGGGAGA	0.145
TCCCTGCGAGTATTTGAGA	0.391
TCCCTATGAGTTCGAGAGA	0.195
TCCCTAAAAGTACAGGAGA	0.262
TCCCTATCAGTGTAGGAGA	0.484
TCCCGCTGAGTTTTTGAGA	0.307
TCCCCCGCAGTCCCTGAGA	0.333
TCCCTATCAGTTACGGAGA	0.484
TCCCACCCAGTATCAGAGA	0.2
TCCCGAGGAGTCGGCGAGA	0.0782
TCCCTGGGAGTTGGGGAGA	0.211
TCCCTCTCAGTTGTTGAGA	0.357
TCCCAATCAGTTTGAGAGA	0.144
TCCCCATCAGTTCCGGAGA	0.207
TCCCTATTAGTCCCAGAGA	0.32
